# Results: the supplement of paper PMC4466140
# Legend:
# Assay in all cases: SPOT peptide array binding signal intensity (averaged, normalized) (arbitrary units (background-subtracted, floor 0; scale differs between SH3 domains)); higher = stronger binding of the SH3 domain to the peptide
# AgAbp1 = molecular target: AgAbp1
# In short: (§1)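 E. coli BL21(DE3) was used to express GST-fused SH3 domains from four yeast species, which were then purified on glutathione Sepharose. These were incubated at 10 μg/ml in TBS-based blocking buffer overnight at 4°C on cellulose membranes carrying synthetic 15-mer peptides, in which cysteines were replaced by serines. Binding signal is the replicate average of normalized, background-subtracted spot intensity, in arbitrary units that differ between domains.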
# AgBbc1 = molecular target: AgBbc1
# In short: as §1
# AgBem1-D1 = molecular target: AgBem1-D1
# In short: as §1
# AgBzz1-D1 = molecular target: AgBzz1-D1
# In short: as §1
# AgBzz1-D2 = molecular target: AgBzz1-D2
# In short: as §1
# AgCyk3 = molecular target: AgCyk3
# In short: as §1
# AgFus1 = molecular target: AgFus1
# In short: as §1
# AgHof1 = molecular target: AgHof1
# In short: as §1
# AgHse1 = molecular target: AgHse1
# In short: as §1
# AgLsb1 = molecular target: AgLsb1
# In short: as §1
# AgLsb4 = molecular target: AgLsb4
# In short: as §1
# AgMyo5 = molecular target: AgMyo5
# In short: as §1
# AgNbp2 = molecular target: AgNbp2
# In short: as §1
# AgRvs167 = molecular target: AgRvs167
# In short: as §1
# AgSho1 = molecular target: AgSho1
# In short: as §1
# AgSla1-D1-D2 = molecular target: AgSla1-D1-D2
# In short: as §1
# AgSla1-D3 = molecular target: AgSla1-D3
# In short: as §1
# CaAbp1-D1 = molecular target: CaAbp1-D1
# In short: as §1
# CaAbp1-D2 = molecular target: CaAbp1-D2
# In short: as §1
# CaBbc1 = molecular target: CaBbc1
# In short: as §1
# CaBem1-D1 = molecular target: CaBem1-D1
# In short: as §1
# CaBzz1-D1 = molecular target: CaBzz1-D1
# In short: as §1
# CaBzz1-D2 = molecular target: CaBzz1-D2
# In short: as §1
# CaCyk3 = molecular target: CaCyk3
# In short: as §1
# CaFus1 = molecular target: CaFus1
# In short: as §1
# CaHof1 = molecular target: CaHof1
# In short: as §1
# CaHse1 = molecular target: CaHse1
# In short: as §1
# CaLsb1 = molecular target: CaLsb1
# In short: as §1
# CaLsb4 = molecular target: CaLsb4
# In short: as §1
# CaMyo5 = molecular target: CaMyo5
# In short: as §1
# CaNbp2 = molecular target: CaNbp2
# In short: as §1
# CaRvs167 = molecular target: CaRvs167
# In short: as §1
# CaRvs167-3 = molecular target: CaRvs167-3
# In short: as §1
# CaSho1 = molecular target: CaSho1
# In short: as §1
# CaSla1-D1-D2 = molecular target: CaSla1-D1-D2
# In short: as §1
# CaSla1-D3 = molecular target: CaSla1-D3
# In short: as §1
# ScAbp1 = molecular target: ScAbp1
# In short: as §1
# ScBbc1 = molecular target: ScBbc1
# In short: as §1
# ScBem1-D1 = molecular target: ScBem1-D1
# In short: as §1
# ScBzz1-D1 = molecular target: ScBzz1-D1
# In short: as §1
# ScBzz1-D2 = molecular target: ScBzz1-D2
# In short: as §1
# ScCyk3 = molecular target: ScCyk3
# In short: as §1
# ScFus1 = molecular target: ScFus1
# In short: as §1
# ScHof1 = molecular target: ScHof1
# In short: as §1
# ScHse1 = molecular target: ScHse1
# In short: as §1
# ScLsb1 = molecular target: ScLsb1
# In short: as §1
# ScLsb2 = molecular target: ScLsb2
# In short: as §1
# ScLsb3 = molecular target: ScLsb3
# In short: as §1
# ScLsb4 = molecular target: ScLsb4
# In short: as §1
# ScMyo3 = molecular target: ScMyo3
# In short: as §1
# ScMyo5 = molecular target: ScMyo5
# In short: as §1
# ScNbp2 = molecular target: ScNbp2
# In short: as §1
# ScPex13 = molecular target: ScPex13
# In short: as §1
# ScRvs167 = molecular target: ScRvs167
# In short: as §1
# ScSho1 = molecular target: ScSho1
# In short: as §1
# ScSla1-D1-D2 = molecular target: ScSla1-D1-D2
# In short: as §1
# ScSla1-D3 = molecular target: ScSla1-D3
# In short: as §1
# SpAbp1-D1 = molecular target: SpAbp1-D1
# In short: as §1
# SpBbc1 = molecular target: SpBbc1
# In short: as §1
# SpBzz1-D1 = molecular target: SpBzz1-D1
# In short: as §1
# SpBzz1-D2 = molecular target: SpBzz1-D2
# In short: as §1
# SpCyk3 = molecular target: SpCyk3
# In short: as §1
# SpHof1 = molecular target: SpHof1
# In short: as §1
# SpHof1-2 = molecular target: SpHof1-2
# In short: as §1
# SpHof1-3 = molecular target: SpHof1-3
# In short: as §1
# SpHse1 = molecular target: SpHse1
# In short: as §1
# SpLsb1 = molecular target: SpLsb1
# In short: as §1
# SpLsb4 = molecular target: SpLsb4
# In short: as §1
# SpMyo1 = molecular target: SpMyo1
# In short: as §1
# SpNbp2 = molecular target: SpNbp2
# In short: as §1
# SpPex13 = molecular target: SpPex13
# In short: as §1
# SpRvs167 = molecular target: SpRvs167
# In short: as §1
# SpSla1-D1-D2 = molecular target: SpSla1-D1-D2
# In short: as §1
# SpSla1-D3 = molecular target: SpSla1-D3
# In short: as §1
binder,measurement,setting,value
NPLPKEPRLPKRKVA,SPOT peptide array binding signal intensity,AgAbp1,16
same,SPOT peptide array binding signal intensity,AgBbc1,254
same,SPOT peptide array binding signal intensity,AgBem1-D1,66.5
same,SPOT peptide array binding signal intensity,AgBzz1-D1,48
same,SPOT peptide array binding signal intensity,AgBzz1-D2,78.5
same,SPOT peptide array binding signal intensity,AgCyk3,1
same,SPOT peptide array binding signal intensity,AgFus1,20
same,SPOT peptide array binding signal intensity,AgHof1,28
same,SPOT peptide array binding signal intensity,AgHse1,134
same,SPOT peptide array binding signal intensity,AgLsb1,3.25
same,SPOT peptide array binding signal intensity,AgLsb4,2040
same,SPOT peptide array binding signal intensity,AgMyo5,≤ 0
same,SPOT peptide array binding signal intensity,AgNbp2,25
same,SPOT peptide array binding signal intensity,AgRvs167,23
same,SPOT peptide array binding signal intensity,AgSho1,37
same,SPOT peptide array binding signal intensity,AgSla1-D1-D2,28
same,SPOT peptide array binding signal intensity,AgSla1-D3,9
same,SPOT peptide array binding signal intensity,CaAbp1-D1,655
same,SPOT peptide array binding signal intensity,CaAbp1-D2,376
same,SPOT peptide array binding signal intensity,CaBbc1,1010
same,SPOT peptide array binding signal intensity,CaBem1-D1,30
same,SPOT peptide array binding signal intensity,CaBzz1-D1,122
same,SPOT peptide array binding signal intensity,CaBzz1-D2,95.5
same,SPOT peptide array binding signal intensity,CaCyk3,6.5
same,SPOT peptide array binding signal intensity,CaFus1,190
same,SPOT peptide array binding signal intensity,CaHof1,2
same,SPOT peptide array binding signal intensity,CaHse1,10.8
same,SPOT peptide array binding signal intensity,CaLsb1,4
same,SPOT peptide array binding signal intensity,CaLsb4,3890
same,SPOT peptide array binding signal intensity,CaMyo5,4
same,SPOT peptide array binding signal intensity,CaNbp2,112
same,SPOT peptide array binding signal intensity,CaRvs167,303
same,SPOT peptide array binding signal intensity,CaRvs167-3,4.5
same,SPOT peptide array binding signal intensity,CaSho1,60
same,SPOT peptide array binding signal intensity,CaSla1-D1-D2,1220
same,SPOT peptide array binding signal intensity,CaSla1-D3,6
same,SPOT peptide array binding signal intensity,ScAbp1,147
same,SPOT peptide array binding signal intensity,ScBbc1,168
same,SPOT peptide array binding signal intensity,ScBem1-D1,12.5
same,SPOT peptide array binding signal intensity,ScBzz1-D1,81
same,SPOT peptide array binding signal intensity,ScBzz1-D2,56.5
same,SPOT peptide array binding signal intensity,ScCyk3,3
same,SPOT peptide array binding signal intensity,ScFus1,42
same,SPOT peptide array binding signal intensity,ScHof1,1.25
same,SPOT peptide array binding signal intensity,ScHse1,337
same,SPOT peptide array binding signal intensity,ScLsb1,29.5
same,SPOT peptide array binding signal intensity,ScLsb2,≤ 0
same,SPOT peptide array binding signal intensity,ScLsb3,3820
same,SPOT peptide array binding signal intensity,ScLsb4,1350
same,SPOT peptide array binding signal intensity,ScMyo3,≤ 0
same,SPOT peptide array binding signal intensity,ScMyo5,≤ 0
same,SPOT peptide array binding signal intensity,ScNbp2,41
same,SPOT peptide array binding signal intensity,ScPex13,58.2
same,SPOT peptide array binding signal intensity,ScRvs167,1460
same,SPOT peptide array binding signal intensity,ScSho1,286
same,SPOT peptide array binding signal intensity,ScSla1-D1-D2,546
same,SPOT peptide array binding signal intensity,ScSla1-D3,4.5
same,SPOT peptide array binding signal intensity,SpAbp1-D1,86
same,SPOT peptide array binding signal intensity,SpBbc1,4.25
same,SPOT peptide array binding signal intensity,SpBzz1-D1,356
same,SPOT peptide array binding signal intensity,SpBzz1-D2,2.5
same,SPOT peptide array binding signal intensity,SpCyk3,≤ 0
same,SPOT peptide array binding signal intensity,SpHof1,120
same,SPOT peptide array binding signal intensity,SpHof1-2,262
same,SPOT peptide array binding signal intensity,SpHof1-3,464
same,SPOT peptide array binding signal intensity,SpHse1,198
same,SPOT peptide array binding signal intensity,SpLsb1,16
same,SPOT peptide array binding signal intensity,SpLsb4,7280
same,SPOT peptide array binding signal intensity,SpMyo1,≤ 0
same,SPOT peptide array binding signal intensity,SpNbp2,27
same,SPOT peptide array binding signal intensity,SpPex13,15
same,SPOT peptide array binding signal intensity,SpRvs167,1700
same,SPOT peptide array binding signal intensity,SpSla1-D1-D2,≤ 0
same,SPOT peptide array binding signal intensity,SpSla1-D3,15
